# Active and inactive are the calls of the source. Unless noted, no stated cut-off is given here; in the data, active means inhibition above about 80%; inactive means the rest.
# Columns and labels:
# [1] = LFS_MB_P medulloblastoma growth inhibition, cell-based, chromothripsis tumors, cisplatin or BGB combos (AID 1671449); conditions: LFS_MB_P medulloblastoma cells;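 further: cells exposed for 96 hours; 0% = vehicle DMSO and 100% = killing by high DMSO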
# [2] = HDN33 neuroblastoma growth inhibition, cell-based, chromothripsis tumors, cisplatin or BGB combos (AID 1671450); conditions: HDN33 neuroblastoma cells, stronger effect = higher value;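 further: cells exposed to compound for four days; 0% = vehicle DMSO and 100% = cell killing by high DMSO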
# [3] = ICB984 medulloblastoma cell growth inhibition, synergistic combos for chromothripsis tumors, cisplatin or BGB combos (AID 1671451; call rule not given here;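 further: cells exposed for 96 hours before readout; 0% = vehicle DMSO and 100% = killing by high DMSO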); conditions: ICB984 medulloblastoma cells, drug combinations, stronger effect = higher value
# [4] = LFS_MB_1R medulloblastoma cell growth inhibition, synergistic combos for chromothripsis tumors, cisplatin or BGB combos (AID 1671452); conditions: LFS_MB_1R medulloblastoma cells, stronger effect = higher value;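 further: cells exposed for 96 hours before readout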
# [5] = HTB85 osteosarcoma cell growth inhibition, synergistic combos for chromothripsis tumors, BGB or cisplatin IC20 combos (AID 1671453); conditions: HTB85 osteosarcoma cells, drug combinations, stronger effect = higher value;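 further: cells exposed for 96 hours before readout; 0% = vehicle DMSO and 100% = high DMSO killing control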
# [6] = CRL2098 osteosarcoma cell growth inhibition, synergistic combos for chromothripsis tumors, BGB or cisplatin IC20 combos (AID 1671454); conditions: CRL2098 osteosarcoma cells, drug combinations, stronger effect = higher value;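 further: cells exposed for 96 h before readout; 0% = vehicle DMSO and 100% = killing by high DMSO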
# [7] = HD-MB03 medulloblastoma cell growth inhibition, synergistic combos for chromothripsis tumors, BGB or cisplatin IC20 combos (AID 1671455; in the data active means inhibition above about 83%;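 further: 0% = vehicle DMSO and 100% = high DMSO as cytotoxic control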); conditions: HD-MB03 medulloblastoma cells, stronger effect = higher value
# [8] = UWB1.289 ovarian carcinoma cell growth inhibition, synergistic combos for chromothripsis tumors, BGB or cisplatin combos (AID 1671456); conditions: UWB1.289 ovarian carcinoma cells, stronger effect = higher value;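 further: cells exposed to compound for four days; 0% = vehicle DMSO and 100% = killing by high DMSO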
# [9] = LFS_MB_2R medulloblastoma cell growth inhibition, synergistic combos for chromothripsis tumors, cisplatin combos (AID 1671457); conditions: LFS_MB_2R medulloblastoma cells, stronger effect = higher value;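 further: cells exposed to compound for four days before readout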
# [10] = MDA-MB-436 breast carcinoma cell growth inhibition, synergistic combos for chromothripsis tumors, BGB or cisplatin combos (AID 1671458; call rule not given here;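 further: cells exposed for 96 hours; 0% = vehicle DMSO and 100% = killing by high DMSO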); conditions: MDA-MB-436 breast carcinoma growth inhibition, drug combinations, stronger effect = higher value
# [11] = UWB1.289_BRCA1 ovarian cancer growth, cell-based, BGB or cisplatin combinations (AID 1671459); conditions: UWB1.289 BRCA1 ovarian carcinoma, drug combinations, stronger effect = higher value
# [12] = human astrocyte viability loss, single and combined drugs, cytotoxicity control for chromothriptic childhood tumor combination screen, cell-based, BGB or cisplatin IC20 combos (AID 1671460); conditions: Human astrocytes, drug combinations, stronger effect = higher value;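 further: cells exposed to compounds for 96 hours before viability readout; 0% = vehicle and 100% = killing control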
# [13] = growth inhibition of BT084 medulloblastoma cells, cell-based, ICGC_MB145, cisplatin and BGB IC40 combos (AID 1671461); conditions: drug combinations, stronger effect = higher value;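 further: cells exposed to drugs for 96 hours; 0% = vehicle DMSO and 100% = high DMSO full killing control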
# [14] = growth inhibition of RCMB18 medulloblastoma cells, cell-based, cisplatin and BGB IC40 combos (AID 1671462); conditions: stronger effect = higher value;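 further: cells exposed to compound for four days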
# [15] = growth inhibition of CRL1545 osteosarcoma cells, cell-based, cisplatin and BGB IC20 combos (AID 1671464); conditions: stronger effect = higher value;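 further: cells exposed to compound for 96 hours before readout; 0% = vehicle DMSO and 100% = high DMSO killing control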
# [16] = measured here: combination with BGB IC40, at 0.05 µM
# [17] = measured here: with BGB IC20 combination, at 0.5 µM
# [18] = measured here: with cisplatin IC20 combination, at 0.5 µM
# [19] = measured here: combination with cisplatin, at 0.5 µM
# [20] = measured here: combination with cisplatin, at 5 µM
compound,measurement,setting,value
CO[C@H]1/C=C/O[C@@]2(C)Oc3c(C)c(O)c4c(O)c(c5c(c4c3C2=O)=NC2(CCN(CC(C)C)CC2)N=5)NC(=O)/C(C)=C\C=C\[C@H](C)[C@H](O)[C@@H](C)[C@@H](O)[C@@H](C)[C@H](OC(C)=O)[C@@H]1C,inhibition,"[1]; at 0.5 µM, stronger effect = higher value",6.6% (inactive)
same,inhibition,"[1]; measured here: combination with BGB IC20, at 0.005 µM",-30.2%
same,inhibition,"[1]; measured here: combination with BGB IC40, at 0.005 µM",-46.5%
same,inhibition,[1]; [16],-18.6%
same,inhibition,"[1]; measured here: combination with cisplatin, at 0.5 µM, stronger effect = higher value",63%
same,inhibition,"[1]; measured here: combination with cisplatin, at 5 µM, stronger effect = higher value",-0.387%
same,inhibition,"[2]; BGB combo, at 5 µM",-22.5%
same,inhibition,[2]; at 0.5 µM,1.4% (inactive)
same,inhibition,"[2]; cisplatin combo, at 5 µM",-9.76%
same,inhibition,[2]; [17],-13.2%
same,inhibition,[2]; [18],8.47%
same,inhibition,"[2]; single agent, at 5 µM",11%
same,inhibition,"[3]; BGB IC20 combo, at 0.005 µM",3.39%
same,inhibition,"[3]; BGB IC40 combo, at 0.005 µM",6.3%
same,inhibition,"[3]; BGB IC40 combo, at 0.05 µM",12%
same,inhibition,[3]; at 0.5 µM,-8.24% (inactive)
same,inhibition,"[3]; cisplatin combo, at 0.05 µM",7.56%
same,inhibition,"[3]; cisplatin combo, at 0.5 µM",-8.29%
same,inhibition,"[3]; cisplatin combo, at 5 µM",0.667%
same,inhibition,"[3]; measured here: 5 uM single agent, at 5 µM",-5.87%
same,inhibition,[4]; at 0.5 µM,-1.23% (inactive)
same,inhibition,[4]; [16],-1.35%
same,inhibition,[4]; [19],1.03%
same,inhibition,[4]; [20],-6.05%
same,inhibition,[5]; at 0.5 µM,5.7% (inactive)
same,inhibition,"[5]; measured here: with BGB IC20, at 0.5 µM",19%
same,inhibition,"[5]; measured here: with BGB IC20, at 5 µM",26.5%
same,inhibition,"[5]; measured here: with cisplatin IC20, at 0.5 µM",-4.7%
same,inhibition,"[5]; measured here: with cisplatin IC20, at 5 µM",9.84%
same,inhibition,"[5]; single agent, at 5 µM",14.9%
same,inhibition,[6]; at 0.5 µM,1.32% (inactive)
same,inhibition,"[6]; measured here: combination with BGB at IC20, at 0.5 µM",-21.2%
same,inhibition,"[6]; measured here: combination with cisplatin at IC20, at 0.5 µM",29.4%
same,inhibition,[7]; at 0.5 µM,5.15% (inactive)
same,inhibition,"[7]; measured here: combo with BGB at IC20, at 0.5 µM",7.14%
same,inhibition,"[7]; measured here: combo with cisplatin at IC20, at 0.5 µM",3.29%
same,inhibition,[8]; at 0.5 µM,1.18% (inactive)
same,inhibition,"[8]; measured here: inhibition with BGB combination, at 0.05 µM",4.24%
same,inhibition,"[8]; measured here: inhibition with cisplatin combination, at 0.05 µM",-0.452%
same,inhibition,[9]; at 0.5 µM,1.7% (inactive)
same,inhibition,[9]; [19],13.1%
same,inhibition,[9]; [20],18.7%
same,inhibition,[10]; at 0.5 µM,0.36% (inactive)
same,inhibition,"[10]; measured here: BGB combination, at 0.5 µM",1.73%
same,inhibition,"[10]; measured here: BGB combination, at 5 µM",-12.5%
same,inhibition,"[10]; measured here: cisplatin combination, at 0.5 µM",-2.44%
same,inhibition,"[10]; measured here: cisplatin combination, at 5 µM",-1.97%
same,inhibition,"[11]; BGB combination, concentration series, at 5 µM",-1.95%
same,inhibition,[11]; at 0.5 µM,1.5% (inactive)
same,inhibition,"[11]; cisplatin combination, concentration series, at 5 µM",4.45%
same,inhibition,[12]; at 0.5 µM,-10.5% (inactive)
same,inhibition,"[12]; measured here: combo with BGB IC20, at 0.5 µM",-5.38%
same,inhibition,"[12]; measured here: combo with cisplatin IC20, at 0.5 µM",-10.5%
same,inhibition,[13]; at 0.5 µM,0.406% (inactive)
same,inhibition,"[13]; cisplatin combination, at 0.5 µM",-4.06%
same,inhibition,"[13]; cisplatin combination, at 5 µM",-22.6%
same,inhibition,"[13]; measured here: BGB IC40 combination 0.05 uM, at 0.05 µM",-14.2%
same,inhibition,"[13]; single agent, at 5 µM",14.2%
same,inhibition,[14]; at 0.5 µM,-2.39% (inactive)
same,inhibition,"[14]; cisplatin combo, at 5 µM",17.1%
same,inhibition,"[14]; measured here: BGB IC40 combination, at 0.05 µM",-17.4%
same,inhibition,[14]; [19],-9.55%
same,inhibition,"[14]; single agent, at 5 µM",16.6%
same,inhibition,[15]; at 0.5 µM,7.88% (inactive)
same,inhibition,[15]; [17],-2.39%
same,inhibition,[15]; [18],11.6%
same,inhibition,"[15]; single agent, at 0.05 µM",4.52%
same,inhibition,"[15]; single agent, at 5 µM",-19.7%

# Reference: PubChem BioAssay
